High-throughput results from PubChem BioAssay.
LMP1 NFkB inh = inhibitors of Epstein-Barr LMP1-induced NF-kappaB reporter. inhibition, % at 12.5 µM. 0.69% of 350,000 active. LMP1-induced NF-kappaB luciferase reporter cells, luminescence; in the data active = inhibition above about 41%; inconclusive = no clear call, values can overlap the other calls;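 also: 0% = neutral control wells and 100% = reference inhibitor control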
Shn3 3UTR inh = reduces Shn3 3'UTR luciferase signal in osteoblasts; Clone20 osteoblast Shn3 3'UTR firefly luciferase, 24 h; 0.52% of 360,000 active; inhibition, % at 12.5 µM;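 active = mean inhibition of at least 75% with every replicate also reaching 75%; inconclusive = mean inhibition at least 75% but some replicate below; inactive = mean inhibition below 75%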;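 also: 0% = median of neutral control wells and 100% = pilot-screen positive control compound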
PAX8 reporter = PAX8 transcriptional activity inhibition | RMG-I TPO-luciferase reporter, SteadyGlo, 24 h | inhibition, % at 12.6 µM | 1.2% of 360,000 active;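 active = mean replicate inhibition at least 60% with every replicate also reaching 60%; inconclusive = only one of the two criteria is met; inactive = mean below 60% and not all replicates reaching 60%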;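 also: luciferase light reporting Pax8 driven TPO promoter activity; plate controls were median of neutral control wells for no effect and mitoxantrone controls for full effect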
TRPM1 prom inh = inhibitors of MITF-driven TRPM1 promoter in melanoma cells | inhibition, % at 12.5 µM | AID 488899 | 0.83% of 330,000 active | SK-MEL-5 TRPM1 promoter luciferase, 24 h;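 active = mean inhibition across replicates of 60% or more, whatever share of single replicates reaches that level; inconclusive = some that reach 60%, reason not given; inactive = mean inhibition across replicates below 60%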
aSyn 5UTR inh = MLPCN primary screen, SNCA 5' untranslated region | AID 1813 | inhibition, % (tested at 7.5 µM) | alpha-synuclein 5'UTR reporter, inhibitor activity | 0.82% of 300,000 active; in the data active = inhibition above about 60%; inconclusive = no clear call, values can overlap the other calls;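 also: H4 neuroglioblastoma cells stably carrying SNCA 5'UTR luciferase fusion; 0% = DMSO wells and 100% = positive control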
Active calls of the source: *; u = inconclusive; x = no result shown; ! = not active in a repeat. Most compounds without a hit are left out; they make up all but 2.1% or so of the library.

SMILES | LMP1 NFkB inh | Shn3 3UTR inh | PAX8 reporter | TRPM1 prom inh | aSyn 5UTR inh
COc1cccc(-c2cc(=O)c3cc(NC(=O)c4ccc(Cl)cc4)ccc3[nH]2)c1 | -14.2 | -30.0 | 4.0 | 7.7 | -68.4
CC1CCN(CCCCOc2ccc(C(=O)c3ccccc3)cc2)CC1 | -2.2 | 26.7 | -4.7 | -22.9 | -21.3
COc1ccccc1N1CCN(c2ccnc3cc(Cl)ccc23)CC1 | 28.7 | 20.1 | 18.6 | 15.1 | 86.6*
CC(=O)CSc1ccc(-c2nc3ccccc3[nH]2)cn1 | 5.9 | -65.3 | -9.2 | -1.5 | -72.0
O=C(Cc1ccc(Cl)cc1Cl)Nc1ccncc1Cl | 29.5 | 87.7* | x | 6.3 | -2.9
O=C(Nc1ccccc1N1CCN(C(=O)c2ccc(Cl)cc2)CC1)c1ccc([N+](=O)[O-])o1 | -7.7 | -45.4 | x | 86.8* | -29.9
Cc1ccc(CCNC(=O)CCn2ccc3cc(S(=O)(=O)N4CCCC4)ccc32)cc1 | -1.2 | 7.3 | 16.7 | 10.4 | -1.2
CCOc1ccc2c(c1)/C(=C(\C(Cl)=C(Cl)Cl)[N+](=O)[O-])N2 | -1.8 | 13.4 | 1.9 | 12.7 | 4.9
c1ccc(CSc2ncccn2)cc1 | 7.8 | -20.9 | x | -25.6 | 6.8
COCC(=O)N(C)c1nnc(-c2ccccn2)s1 | 50.4* | -20.9 | x | -8.2 | -30.1
N=c1oc2ccc(Br)cc2cc1C(=O)NC1CCCCCC1 | -7.9 | -13.2 | -0.9 | 4.2 | -17.9
O=C(CNC(=O)c1ccccc1)N/N=C/c1ccc([N+](=O)[O-])s1 | 12.8 | 11.8 | 18.1 | 62.7* | -19.0
Cc1ccc(N2C(=O)c3ccccc3C2Nc2cccnc2)nc1 (stereo not drawn) | 81.4* | -4.5 | -63.9 | -7.1 | -20.3
Cc1cc(NC(=O)CCC(=O)N(CC(=O)NCC2CCCO2)Cc2ccc(F)cc2)no1 (stereo not drawn) | -1.3 | -6.0 | x | -2.5 | -11.8
CS(=O)(=O)c1nc(-c2ccc(Br)cc2)cc(-c2ccccc2)c1C#N | 3.3 | 98.2* | x | 6.4 | -3.0
Cc1onc(C(=O)N2CCN(C(c3ccccc3)c3ccccc3)CC2)c1[N+](=O)[O-] | -12.0 | -2.1 | 97.5* | 7.8 | -0.4
COc1ccc2nc(N(CCN(C)C)C(=O)c3ccc(C(=O)c4ccccc4)cc3)sc2c1 | 3.4 | 4.7 | -22.4 | -4.7 | 6.0
Cc1nc2ccccc2n1-c1nc(-c2ccco2)cc(C(F)(F)F)n1 | -89.6 | -0.9 | x | 75.5* | 90.4*
CC1CCN(Cc2c(C(=O)N/N=C/c3ccc(C(C)C)cc3)nnn2-c2nonc2N)CC1 | -18.8 | 14.5 | -8.0 | -12.2 | -4.0
O=C(CCN1C(=O)/C(=C/c2ccccc2Cl)SC1=S)N1CCCC1 | 5.2 | 47.1 | 82.7* | 41.2 | -115.4
COc1ccc(-n2nnnc2SCC(=O)NCCc2ccccc2)cc1OC | -7.8 | -4.9 | 25.4 | -9.7 | 7.1
Cc1ccc(NC(=O)c2c(C)noc2C)cc1S(=O)(=O)N1CCOCC1 | 4.5 | 8.5 | x | 1.8 | x
C=C(C)[C@@H]1C2=CC(C(=O)OC)=C(C[C@H](C(=C)C)[C@H]3O[C@H]3C3=C[C@H]1OC3=O)O2 | x | 98.1* | x | x | x
COc1ccc(CN2C(=O)C3C4C=CC(C4)C3C2=O)cc1 (stereo not drawn) | -10.9 | -11.2 | x | -10.0 | 19.8
Cc1ccc(S(=O)(=O)NNC(=O)CCC(=O)Nc2ccc(C)cc2C)cc1 | -4.4 | -7.6 | 0.3 | 5.1 | 23.0
SMILES | LMP1 NFkB inh | Shn3 3UTR inh | PAX8 reporter | TRPM1 prom inh | aSyn 5UTR inh
Oc1ccc(CCNc2ncnc3ccc(Cl)cc23)cc1 | 20.1 | 88.0* | -24.0 | 33.0 | -13.7
COc1ccc(NC(=O)Nc2ccc3c(c2)C(=O)N([C@H](C)CO)C[C@H](C)[C@@H](CN(C)Cc2ccc(Cl)c(Cl)c2)OCCCC[C@@H](C)O3)cc1 | 6.2 | 27.8 | 74.3*! | x | x
COc1cc2c(cc1OC)C(C1C(=O)CCCC1=O)N(C(=O)CCl)CC2 (stereo not drawn) | -3.6 | 1.4 | 6.6 | -8.6 | -6.6
Cc1ccc(S(=O)(=O)Nc2ccc(NC(=O)Nc3ccc(F)cc3F)cc2)cc1 | 0.7 | 4.6 | 12.9 | 6.7 | 78.5*
O=C(Nc1ccccc1)N1CCCCN2[C@H](CO)[C@H](c3ccc(-c4ccccc4F)cc3)[C@H]2C1 | x | x | -6.1 | x | x
C[C@@H]1CN([C@H](C)CO)C(=O)c2cc(NS(=O)(=O)c3cccs3)ccc2O[C@@H](C)CCCCO[C@@H]1CN(C)Cc1ccc(Cl)c(Cl)c1 | x | x | 80.3* | x | x
N#Cc1c(-c2ccccc2)cc(-c2ccc(O)cc2)nc1N | -13.8 | -10.3 | -1.3 | 7.4 | 7.2
Cc1cc2nc(-c3ccc(SCC(=O)Nc4ccc(S(=O)(=O)N5CCCC5)cc4)nc3)[nH]c2cc1C | -30.9 | -31.3 | -80.2 | -28.4 | -147.1
CCOc1ccccc1NC(=O)C(=O)N/N=C/c1cc(Br)ccc1O | 30.0 | 90.8* | 15.2 | 59.1 | 51.3
O=C(Nc1ccc(F)cc1)N1CCCCN2[C@@H](CO)[C@@H](c3ccc(-c4cccc(F)c4)cc3)[C@@H]2C1 | x | x | 105.9* | x | x
Cc1c(C(=O)N/N=C/c2c(O)ccc3ccccc23)nnn1-c1nonc1N | 17.0 | 84.8 | 32.6 | 41.6 | 63.4*
COc1cccc(-n2nc(C#N)c(Cl)cc2=O)c1 | 11.5 | 96.4* | 98.2* | 90.6* | 16.7
CC1(C(=O)NCc2cccc(C(F)(F)F)c2)CCN1Cc1ccc(-c2ccccc2)o1 (stereo not drawn) | x | 30.1 | 74.2* | x | x
Cc1ccc(S(=O)(=O)N2CCOCC2)cc1NC(=O)CN1CCN(C)CC1 | 1.1 | -18.8 | 2.5 | -3.6 | x
O=C(Oc1ccc(/C=N/Nc2ccccc2)cc1)c1ccccc1 | -9.2 | -15.8 | 12.3 | 8.0 | -24.5
C=C1C(=O)[C@]23C[C@H]1CCC2[C@@]1(C)C(C[C@@H]3O)[C@](C)(C(=O)OC)CC[C@@H]1O (stereo partly drawn) | x | 99.2* | 107.9* | x | x
OCCNCC(O)Cn1c2ccccc2c2ccccc21 (stereo not drawn) | 4.1 | -1.3 | 5.8 | 4.8 | 0.2
N#Cc1ccc(-c2csc(NNC(=O)c3ccc(Br)cc3)n2)cc1 | 54.8* | 7.7 | x | -11.4 | 35.1
CC(SC(=S)N1CCOCC1)C(=O)O (stereo not drawn) | -1.7 | 5.8 | x | 5.1 | 3.5
COc1ccc(N=C2S/C(=C\c3ccc(Cl)c([N+](=O)[O-])c3)C(=O)N2CCN(C)C)cc1 | -10.5 | 46.7 | 6.1 | 14.1 | 80.6*
COc1cc(NC(=O)c2ccnc(N)c2)cc(C(=O)Nc2cccc(C(F)(F)F)c2)c1 | 5.1 | -1.7 | 52.1 | -25.2 | 16.2
Cc1ccc2c(c1)N(S(=O)(=O)c1ccc(CN3C(=O)c4cccnc4C3=O)s1)CCO2 | 7.8 | -21.1 | -5.8 | 1.9 | -8.3
O=C(Cn1cc(C(=O)C(F)(F)F)c2ccccc21)Nc1ccccc1F | 5.3 | 55.6 | 25.8 | 15.0 | -0.1
C[C@H](NC(=O)c1nc[nH]c1C(=O)N[C@@H](Cc1ccccc1)C(=O)OCc1ccccc1)C(=O)OC(C)(C)C | -12.3 | -9.7 | 1.6 | 4.9 | 0.4
Nc1nc(Cl)nc2c1ncn2[C@@H]1O[C@H](CO)[C@@H](O)[C@H]1O | 15.3 | 2.8 | 69.9* | 4.7 | 12.8
CC(C)C[C@@H](CNCC(=O)[C@H](C)NC(=O)c1[nH]cnc1C(=O)N[C@H](CN)CC(C)C)NC(=O)c1nc[nH]c1C(=O)N[C@@H](C)C(=O)O | -3.8 | -3.1 | 8.9 | -0.1 | x
COC(=O)NC1c2ccccc2Oc2ccccc21 | -7.9 | 4.6 | 12.8 | -6.4 | 26.3
COc1ccc(CC(=O)N(Cc2ccccc2)c2cccc(C)c2)cc1OC | -6.1 | 13.6 | -4.5 | -15.8 | -8.2
O=C1/C(=C\c2ccccc2)CN(C(=O)CCN2CCCCC2)C/C1=C/c1ccccc1 | -32.0 | 93.8* | -4.4 | 109.4* | x
